The values that follow come from PubChem BioAssay (Tox21).

A short description of assay [1]: qHTS assay to identify small molecule antagonists of the glucocorticoid receptor (GR) signaling pathway - cell viability counter screen (AID 720693). Note: nearly all actives have a fitted effect of over 55% in size. On the technique in general: In qHTS, concentration-response curves come from the screen itself.
Assay [2] is described as follows: qHTS assay for identifying genotoxic compounds that show differential cytotoxicity against isogenic chicken DT40 cell lines with known DNA damage response pathways - wild type cell line (AID 743012). Note: nearly all actives have a fitted effect of over 60% in size. In short, it runs like this:
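Viability of DNA repair-proficient chicken DT40 cells was assessed by CellTiter-Glo luminescence following 40 h compound exposure at 37 C/5% CO2.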

Assay [3] is described as follows: qHTS assay for identifying genotoxic compounds that show differential cytotoxicity against isogenic chicken DT40 cell lines with known DNA damage response pathways - Rad54/Ku70 mutant cell line (AID 743015). Note: nearly all actives have a fitted effect of over 60% in size. Note: potency is the fitted concentration of half-maximal effect.
A short description of assay [4]: qHTS assay to identify small molecule antagonists of the androgen receptor (AR) signaling pathway - cell viability counter screen (AID 743033; note: nearly all actives have a fitted effect of over 45% in size).
Assay [5] is described as follows: qHTS assay to identify small molecule antagonists of the androgen receptor (AR) signaling pathway using the MDA cell line - cell viability counter screen (AID 743041; note: nearly all actives have a fitted effect of over 45% in size). A digest of the protocol:
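Compound exposure lasted 16 h at 37C in MDA-kb2 AR-luc cells stimulated with R1881. Protease-based CellTiter-Fluor reagent was applied for the final 30 min and fluorescence measured.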

Assay [6] can be described thus: qHTS assay to identify small molecule antagonists of the thyroid receptor (TR) signaling pathway - cell viability counter screen (AID 743064). Note: nearly all actives have a fitted effect of over 50% in size. Note: potency is the fitted concentration of half-maximal effect. In short, it runs like this: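 Compounds were tested on GH3.TRE-Luc cells in the presence of T3 at 1 nM final. Following 23.5 h at 37 °C, cell viability was quantified by CellTiter-Fluor.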
Assay [7] in a line: qHTS assay for identifying genotoxic compounds that show differential cytotoxicity against isogenic chicken DT40 cell lines with known DNA damage response pathways - Rev3 mutant cell line (AID 743014). Note: nearly all actives have a fitted effect of over 55% in size. Note: potency is the fitted concentration of half-maximal effect.
Assay [8] addresses Androgen receptor (Homo sapiens) (UniProt P10275). The experiment in a line: qHTS assay to identify small molecule agonists of the androgen receptor (AR) signaling pathway (AID 743036; active = well fitted activation curve with a large enough effect in the signal ratio in the repeat runs, with a control signal flat, not every such curve was filed as active; the % refers to the signal ratio). A digest of the protocol:
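Beta-lactamase under UAS control, stably integrated in HEK293 GripTite cells, reports receptor activation. After 16 h compound treatment, cells received FRET substrate for 2 h at room temperature before fluorescence reading.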

For assay [9] the target is unchanged. The experiment in a line: qHTS assay to identify small molecule agonists of the androgen receptor (AR) signaling pathway using the MDA cell line (AID 743040; note: nearly all actives have a fitted effect of over 20% in size). A digest of the protocol: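 Testing was done with the MDA-kb2 AR-luc line, a human breast carcinoma stably transfected with MMTV-luciferase containing AR and GR response elements. Cells were exposed 16 h at 37C before ONE-Glo luminescence detection.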

Assay [10] has the same target. Briefly: qHTS assay to identify small molecule antagonists of the androgen receptor (AR) signaling pathway using the MDA cell line (AID 743042; note: nearly all actives have a fitted effect of over 55% in size). In short, it runs like this:
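MDA-kb2 breast carcinoma cells carrying MMTV-luciferase (AR/GR responsive) were co-treated with compounds and the agonist R1881 for 16 h at 37C. Inhibition read as ONE-Glo luminescence; CellTiter-Fluor fluorescence measured in parallel for cytotoxicity.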

A number with no mark means an inactive call. Results filed as inconclusive are left out. Active and inactive are the calls of the source. Unless noted, calls come from the whole dose curve; as a rule, active = well fitted curve in the direction sought with a large enough effect in the repeat runs; inconclusive = weak or mixed curves; inactive = no such curve, though single readings can be large; an effect the other way counts as inactive or inconclusive.
% is set by controls: 0 for no effect and ±100 for the full control effect.

Sequence of Androgen receptor (Homo sapiens) (P10275 whole entry, looked up): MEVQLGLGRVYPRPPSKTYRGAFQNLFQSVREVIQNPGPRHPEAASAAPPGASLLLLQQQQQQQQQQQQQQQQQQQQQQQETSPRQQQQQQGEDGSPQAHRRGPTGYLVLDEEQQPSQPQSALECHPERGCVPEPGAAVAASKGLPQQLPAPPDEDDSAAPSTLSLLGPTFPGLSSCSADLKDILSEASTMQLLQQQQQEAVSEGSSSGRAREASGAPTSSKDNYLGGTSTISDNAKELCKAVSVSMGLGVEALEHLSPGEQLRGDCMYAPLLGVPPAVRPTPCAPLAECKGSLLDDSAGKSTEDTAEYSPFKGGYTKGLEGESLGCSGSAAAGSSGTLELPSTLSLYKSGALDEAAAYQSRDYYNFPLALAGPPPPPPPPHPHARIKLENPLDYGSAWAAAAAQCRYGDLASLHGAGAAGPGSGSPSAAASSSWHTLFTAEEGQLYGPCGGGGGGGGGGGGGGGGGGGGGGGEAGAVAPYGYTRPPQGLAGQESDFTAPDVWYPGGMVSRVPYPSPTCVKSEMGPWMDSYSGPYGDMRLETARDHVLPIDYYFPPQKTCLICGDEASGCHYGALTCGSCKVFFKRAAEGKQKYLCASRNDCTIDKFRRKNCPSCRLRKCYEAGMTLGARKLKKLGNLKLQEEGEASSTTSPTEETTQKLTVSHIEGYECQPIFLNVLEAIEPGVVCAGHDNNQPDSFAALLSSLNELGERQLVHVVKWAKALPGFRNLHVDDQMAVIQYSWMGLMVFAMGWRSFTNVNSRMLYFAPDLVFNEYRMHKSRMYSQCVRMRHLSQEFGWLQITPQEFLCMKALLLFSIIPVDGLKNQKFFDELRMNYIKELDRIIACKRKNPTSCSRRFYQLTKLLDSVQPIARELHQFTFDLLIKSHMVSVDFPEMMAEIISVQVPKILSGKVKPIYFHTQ

As to `CCCCCC(=O)CC`, the result in assay [1], in assay [4] and in assay [5] was inactive. In addition, the Potency result in assay [2], in assay [3] and in [6] was “inactive” each time.
For the molecule `O=C(O)P(=O)(O)O`, the molecule was classed as inactive in assay [1], in assay [4] and in assay [5]. For the same molecule, the Potency entry in assay [2], in assay [3] and in assay [6] was “inactive” each time.
`Nc1ccc(C(=O)NCC(=O)O)cc1`: the molecule was classed as inactive in assay [1], in [4] and in [5]. Moreover, the Potency result in assay [2], in assay [3] and in [6] was “inactive” each time.
Take `C[C@H]1COc2c(C3(N)CC3)c(F)cc3c(=O)c(C(=O)O)cn1c23`: the result in assay [1] and in assay [5] was inactive. For the same molecule, the Potency entry in assay [2], in assay [7], in [3] and in assay [6] was “inactive” in each case.
As to `O=c1[nH]c(=O)c2cn[nH]c2[nH]1`, the call in assay [1], in assay [4] and in assay [5] was inactive. Moreover, the Potency result in [2], in assay [3] and in [6] was “inactive” each time.
As to `COc1cc(NS(=O)(=O)c2ccc(N)cc2)ncn1`, the call in assay [1] and in assay [5] was inactive. Besides, the Potency result in [2], in [7], in assay [3] and in assay [6] was “inactive” each time.
Regarding `C=CCCCCCCCCOC(C)=O`, the molecule was called inactive in assay [1], in [4] and in assay [5]. For the same molecule, the Potency entry in assay [2], in assay [7] and in assay [6] was “inactive” each time.
In the case of `CCCCS`, the call in [1] and in assay [5] was inactive. Moreover, the Potency result in assay [2], in assay [7], in assay [3] and in assay [6] was “inactive” throughout.
For the molecule `COC(=O)N/N=C/c1c[n+]([O-])c2ccccc2[n+]1[O-]`, the outcome in assay [1], in [4] and in assay [5] was inactive. Also, the Potency result in assay [2] and in assay [6] was “inactive” in each case.
For `CC1(C)C(=O)C(C)(C)C1=O`, the result in [1], in [4], in assay [8], in assay [9], in assay [5] and in assay [10] was inactive. Further, the Potency entry in [2], in assay [3] and in [6] was “inactive” each time.
Regarding `CCc1ncc(C)[nH]1`, the molecule was classed as inactive in assay [1], in assay [8], in assay [9], in [5] and in assay [10]. The Potency result in assay [2], in assay [7], in [3] and in assay [6] was “inactive” in each case.
Take `Cc1ccc(O)c(C(=O)c2ccccc2)c1`: the molecule was called inactive in assay [1], in assay [8] and in [9]. The Potency entry in [2], in assay [7], in [3] and in [6] was “inactive” throughout.
As to `C/C(=N\O)c1ccc(OCC(=O)N2CCCCC2)cc1`, the molecule was called inactive in assay [1], in assay [4], in assay [8], in [9] and in [10]. Moreover, the Potency result in assay [7], in [3] and in assay [6] was “inactive” in each case.
In the case of `CCCCCCCCCCCCCCCCN(C)C`, the viability change, negative = cytotoxic in [1] was 9.67% [at 7.04 µM]; in [5], -2.54% [at 8.47 µM]. Further, the results for the activity change, negative = cytotoxicity in assay [2] and in assay [4] were 9.27% [at 8.52 µM] and -5.02% [at 7.04 µM], respectively. Also, in [8], the activation is -6% [at 6.9 µM]. Also, the activity change in [9] was 0.294% [at 8.47 µM]. For the same molecule, the activity change, negative = inhibition in assay [10] is 19.6% [at 8.47 µM]. Moreover, in assay [6], the activity change, negative = cytotoxic was 0.507% [at 8.44 µM].
On to `COC(C)(C)CC(C)=O`, for which the outcome in [1], in assay [4], in assay [8], in assay [9], in assay [5] and in [10] was inactive. Moreover, the values for the Potency in assay [7] and in assay [3] were 54.5 µM (active) and 61.1 µM (active), respectively. Further, the Potency entry in [6] is “inactive”.
`CC(=O)c1c(C)cc(C(C)(C)C)cc1C`: the outcome in assay [1] and in assay [4] was inactive. For the same molecule, the Potency entry in [2], in [7] and in assay [6] was “inactive” each time.
Regarding `BrCCOc1ccccc1`, the result in assay [1], in [4] and in [5] was inactive. Also, the Potency result in assay [2], in assay [3] and in [6] was “inactive” throughout.
For `Cc1cc(C)c(N)c(Cl)c1`, the call in assay [1] and in assay [4] was inactive. Besides, the Potency entry in assay [2], in [7], in [3] and in [6] was “inactive” in each case.
Regarding `CCC(C)(C)C`, the Potency result in [2], in assay [7] and in assay [3] was “inactive” throughout. Moreover, the call in [4] was inactive.
Regarding `CCCC(=O)C(CC)Sc1ccoc1C` (centres undefined), the molecule was classed as inactive in assay [1], in assay [4], in [8], in assay [9], in assay [5] and in [10]. Also, in assay [6], the Potency result was “inactive”.
Consider `CN(C)c1cc(NC(=O)CNC(C)(C)C)c(O)c2c1C[C@H]1C[C@H]3[C@H](N(C)C)C(=O)C(C(N)=O)=C(O)[C@@]3(O)C(=O)C1=C2O`, for which the call in assay [1], in assay [4], in [9], in assay [5] and in [10] was inactive. Besides, the Potency result in [3] was “inactive”.
For the molecule `NNC(=O)OCc1ccccc1`, the Potency result in assay [2], in assay [7], in [3] and in [6] was “inactive” in each case. In addition, the outcome in assay [4], in assay [8], in assay [9], in assay [5] and in assay [10] was inactive.
With `CCO/C=C1\N=C(c2ccccc2)OC1=O`, the outcome in assay [1], in [4] and in [5] was inactive. For the same molecule, the Potency in [3] was 48.4 µM (active); in assay [6] it was 68.3 µM (active).
Regarding `Cc1ccc(N)nc1`, the Potency result in assay [2], in assay [7], in [3] and in [6] was “inactive” throughout. Besides, the result in assay [4], in assay [8], in assay [9], in assay [5] and in [10] was inactive.
Consider `CC(C)(C)NCC(O)COc1cccc2c1CCC(=O)N2` (centres undefined), for which the molecule was classed as inactive in [1], in assay [4], in assay [8], in [9], in [5] and in [10]. For the same molecule, the Potency entry in [7] and in assay [6] was “inactive” throughout.
`N[C@H]1C(O)O[C@H](CO)[C@@H](O)[C@@H]1O` (some centres undefined): the Potency entry in assay [2], in assay [7], in [3] and in assay [6] was “inactive” throughout. Further, the call in assay [4], in assay [8], in [9], in [5] and in assay [10] was inactive.
As to `COc1cc2nc(N3CCN(C(=O)C4CCCO4)CC3)nc(N)c2cc1OC` (centres undefined), the Potency entry in assay [2], in [7] and in assay [3] was “inactive” each time. Further, the result in assay [4] and in assay [5] was inactive.
Take `O=S(=O)(O)CC(O)CCl` (centres undefined): the molecule was classed as inactive in assay [1], in [4] and in assay [5]. In addition, the Potency result in assay [7], in assay [3] and in assay [6] was “inactive” each time.
With `COCCCOc1cc(C[C@@H](C[C@H](N)[C@@H](O)C[C@H](C(=O)NCC(C)(C)C(N)=O)C(C)C)C(C)C)ccc1OC`, the molecule was classed as inactive in assay [1], in assay [4] and in assay [5]. Also, the Potency result in assay [7], in assay [3] and in [6] was “inactive” each time.
